Here are results for 28 compounds from ChEMBL document CHEMBL3988442, “University of Dundee, Small-Polar-MMV Screening Library” (2021).

Each structure is given as a SMILES string. Among all 48,000 compounds or so, about 13,000 (27%) showed an effect of 50% or more. The list shows a part of the results.

In this assay the test system is Wolbachia pipientis. Nature of the assay: Anti-Wolbachia Cell-Based Screen. In kind it is functional. Set-up: scale not given: in the data most compounds retested in dose-response had high values. Particulars: 5 µM.
Take `CCn1ccnc1CN1CCN(c2ccc3nnc(C)n3n2)CC1`: the “Percent Effect” value was -14.29%.
In the case of `Cc1nn(CN(CC(C)C)C2CC2)c(=O)c2noc(C)c12`, the “Percent Effect” value is reported as -9.201%.
The same measure for `Cc1cc(NCC(C)C)ccc1C(=O)N(C)C`: -5.944%; for `COCc1nc(CNC2CCCc3c2cnn3C(C)(C)C)cs1` (stereo not drawn): -7.69%.
The same measure for `c1ccc2[nH]c(C3CCN(Cc4nc(C5CC5)no4)CC3)cc2c1`: 8.105%; for `COCCCNC(=O)C1CCN(CC2(O)CCC(C)CC2)CC1` (stereo not drawn): -1.754%.
`Cc1ccc(C)c(Oc2ccc(CNC(=O)C3CNC(=O)N3)cn2)c1` (stereo not drawn): the “Percent Effect” value is on record as -1.964%.
With `CCN(CC)CCn1cc(NC(=O)CNc2ccccc2OC)cn1`, the “Percent Effect” value is given as 1.772%.
On to `COCCN1CCO[C@@H]2CN(Cc3ccc(C)s3)C[C@@H]2C1.O=C(O)C(F)(F)F.O=C(O)C(F)(F)F`, for which the “Percent Effect” value is -5.835%.
As for `CCCn1ncc(C2CC(=O)NCc3nc4cc(C)ccn4c32)c1C` (stereo not drawn), the figure is 7.732%; as for `COCc1nc(C(=O)N2CCCC2Cn2cc(C)cn2)cs1` (stereo not drawn), 115.1%.
On to `CCOc1cc(C)nc(N2CCN(C(=O)c3ccc[nH]3)CC2)n1`, for which the “Percent Effect” value was determined as -4.872%.
On to `COc1ccccc1OCCNc1snc(Cl)c1C#N`, for which the “Percent Effect” value is recorded as -4.663%.
Turning to `Cc1cc(NC(=O)Cn2ccccc2=O)n(C)n1`, the “Percent Effect” value is recorded as -5.406%.
For the compound `Cc1cnn(CCCOc2ccc3c(c2)OCO3)c1`, the “Percent Effect” value was found to be -11.3%.
The same measure for `CC(C)NC(=O)CCN1CCC(C(=O)c2cc(F)ccc2F)CC1`: -38.81%; for `COc1cccc(Oc2nc(C)c(C(=O)O)s2)c1OC`: 116.8%; for `COc1ccccc1CC(=O)NCc1c(C)nc2cc(=O)[nH]n2c1C`: -0.07038%.
The same measure for `Cc1cc(CC(C)Nc2nc(-c3cccnc3)nc3c2CNC3)[nH]n1` (stereo not drawn): -2.115%; for `Cc1nn(C)c(N(C)C)c1CNCCNS(C)(=O)=O`: -8.307%; for `CN(c1nccc(-c2cnc3sc(Cl)cn3c2=O)n1)C1CCCCC1`: 110%.
On to `O=C(CN1CCCC1COc1ccccc1)NCc1ccccn1` (stereo not drawn), for which the “Percent Effect” value is 90.25%.
The same measure for `CN(C)[C@@H]1CCN(C(=O)c2ccco2)[C@H]1Cc1cnn(C)c1.O=C(O)C(F)(F)F`: -8.002%; for `CC1(C(=O)NCCCOc2ccccc2F)CC(=O)N2C=CC=CC2=N1` (stereo not drawn): 94.6%; for `CN(C)S(=O)(=O)NCc1cccnc1Oc1ccccc1`: -16.22%.
As for `Cn1cccc1C(=O)N1CCc2ncc(Cn3cccn3)n2CC1`, the figure is -10.36%.
With `CC(=O)NCc1cc(-c2cccs2)n(C2CCCC2)n1`, the “Percent Effect” value is reported as 97.9%.
As for `Cc1cccnc1[C@H](C)NC(=O)c1cccc(CC2CCNCC2)c1`, the figure is -20.86%.
